Experiment in all cases: qHTS profiling for inhibitors of Plasmodium falciparum proliferation (AID 504749); further: nearly all actives have a fitted effect of over 60% in size
Holding throughout (conditions): P. falciparum in erythrocytes, SYBR Green DNA, 72 h; series mostly up to 28.7 µM
A general note: In qHTS, concentration-response curves come from the screen itself.

One test relates to DIV30. The procedure, abridged: (§1)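 Readout was DNA-dye fluorescence from lysed cultures, ex 485/em 535 nm. Parasitized red cells had grown 72 h with compound; data scaled between 0.29 uM artemisinin and DMSO wells and corrected using vehicle-only plates.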
The next test concerns Dd2. The procedure, abridged:
as §1

The next test deals with ECU. The procedure, abridged:
as §1

In another test the test system is FAB9. The procedure, abridged:
as §1

The next test concerns GB4. The procedure, abridged:
as §1

In another test the test system is HB3. The procedure, abridged: as §1
The next test concerns ICS. The procedure, abridged: as §1
Another test deals with JCK. The procedure, abridged:
as §1

The next test has as its system N140. The procedure, abridged: as §1
The next test relates to P93_24. The procedure, abridged:
as §1

Each structure is given as a SMILES string. Results filed as inconclusive are left out. Active and inactive are the calls of the source. The call rests on the fitted dose curve; in most records, active means well fitted inhibition curve with a large enough effect; inconclusive means small, poorly fitted or top-dose-only effect; inactive means flat fitted curve, though single readings scatter.
Potency means the concentration at half of the fitted maximal effect.

Turning to `CCC(C)(S(=O)(=O)CC)S(=O)(=O)CC`, the Potency entry in the test with DIV30, in the test with Dd2, with ECU, in the test on FAB9, with GB4 and in the test with HB3 was “inactive” throughout. Further, the Potency result in the test with ICS, in the test on JCK, with N140 and in the test with P93_24 was “inactive” throughout.
Turning to `Clc1ccc(Cl)cc1`, the Potency result in the test on DIV30, with Dd2, in the test with ECU, with FAB9, in the test with GB4 and in the test with HB3 was “inactive” in each case. In addition, the Potency entry in the test on ICS, in the test with JCK, with N140 and with P93_24 was “inactive” each time.
As for `CCC1(CC)C(=O)NC(=O)N(C)C1=O`, the Potency result in the test on DIV30, in the test with Dd2, with ECU, with FAB9, in the test on GB4 and in the test with HB3 was “inactive” throughout. Besides, the Potency entry with ICS, with JCK, with N140 and in the test with P93_24 was “inactive” throughout.
As for `CNC(C)C(O)c1ccc(O)cc1` (stereo not given), the Potency result with DIV30, in the test on Dd2, in the test with ECU, in the test with FAB9, in the test on GB4 and with HB3 was “inactive” throughout. In addition, the Potency entry in the test on ICS, in the test with JCK, in the test with N140 and with P93_24 was “inactive” in each case.
With `CC(Cc1ccccc1)NC=O` (stereo not given), the Potency result in the test with DIV30, with Dd2, with ECU, with FAB9, with GB4 and with HB3 was “inactive” throughout. Further, the Potency result in the test with ICS, in the test on JCK, in the test on N140 and in the test on P93_24 was “inactive” each time.
As to `COC1=CC=C2[C@H]3Cc4ccc(OC)c5c4[C@@]2(CCN3C)[C@H]1O5`, the Potency entry in the test on DIV30, in the test with Dd2, in the test on ECU, in the test on FAB9, in the test with GB4 and with HB3 was “inactive” each time. The Potency entry in the test on ICS, in the test with JCK, in the test on N140 and in the test with P93_24 was “inactive” each time.
Take `CCCCCCCCOC(=O)c1ccccc1C(=O)OCCCCCCCC`: the Potency result in the test on DIV30, in the test on Dd2, in the test on ECU, in the test on FAB9, with GB4 and in the test on HB3 was “inactive” throughout. Moreover, the Potency entry in the test with JCK and in the test on N140 was “inactive” in each case.
Turning to `O=[N+]([O-])c1ccccc1`, the Potency entry with DIV30, in the test with Dd2, in the test with ECU, in the test on FAB9, in the test on GB4 and in the test with HB3 was “inactive” throughout. Besides, the Potency result in the test with ICS, in the test with JCK, in the test on N140 and in the test with P93_24 was “inactive” each time.
In the case of `[O]=[Cr](=[O])([OH])[O][Cr](=[O])(=[O])[OH]`, the Potency result in the test on DIV30, with Dd2, with ECU, in the test on FAB9, with GB4 and in the test with HB3 was “inactive” throughout. For the same compound, the Potency entry with ICS, with JCK, with N140 and with P93_24 was “inactive” in each case.
Turning to `O=[N+]([O-])C(Br)(CO)CO`, the Potency result in the test with DIV30, in the test with Dd2, in the test with ECU, in the test with FAB9, in the test on GB4 and in the test on HB3 was “inactive” each time. Moreover, the Potency entry in the test on ICS, in the test with JCK, with N140 and in the test on P93_24 was “inactive” throughout.
Turning to `CCCC(C)C1(CC)C(=O)NC(=O)NC1=O` (stereo not given), the Potency entry in the test with DIV30, in the test with Dd2, in the test on ECU, in the test on FAB9, with GB4 and with HB3 was “inactive” each time. For the same compound, the Potency result in the test on ICS, with JCK, in the test with N140 and in the test on P93_24 was “inactive” each time.
As for `S=C(S)N1CCNCC1`, the Potency result in the test with DIV30, in the test on Dd2, in the test with ECU, in the test on FAB9, in the test on GB4 and with HB3 was “inactive” each time. Further, the Potency entry in the test with ICS, with JCK, with N140 and in the test with P93_24 was “inactive” each time.
As for `CCCCCl`, the Potency result in the test on DIV30, with Dd2, in the test with ECU, in the test on FAB9, in the test on GB4 and with HB3 was “inactive” throughout. The Potency entry in the test with ICS, in the test on N140 and in the test with P93_24 was “inactive” each time.
`O=C1CN(O)C(c2ccccc2)=c2cc(Cl)ccc2=N1`: the Potency entry with DIV30, in the test on Dd2, in the test on ECU, in the test with FAB9, in the test on GB4 and in the test with HB3 was “inactive” throughout. Also, the Potency entry with ICS, in the test with JCK, in the test with N140 and in the test with P93_24 was “inactive” in each case.
Consider `O=C(NC(=O)c1c(F)cccc1F)Nc1ccc(Cl)c(Oc2ncc(C(F)(F)F)cc2Cl)c1`, for which the Potency result in the test on DIV30, in the test with Dd2, in the test on ECU, in the test with FAB9, in the test with GB4 and in the test with HB3 was “inactive” in each case. Further, the Potency entry in the test with ICS, in the test on JCK, in the test with N140 and in the test with P93_24 was “inactive” in each case.
Consider `C[CH2][Hg][S]c1ccccc1C(=O)O`, for which the Potency with DIV30 is 4.26 µM (active); in the test on Dd2, 2.24 µM (active); in the test on ECU, 3.16 µM (active); in the test with FAB9, 5.62 µM (active); in the test on GB4 it was 1.69 µM (active); in the test on HB3 it was 2.24 µM (active). Moreover, the Potency with ICS was 1.26 µM (active); in the test on JCK, 10 µM (active); with N140 it was 2.24 µM (active); in the test with P93_24, 2.82 µM (active).
In the case of `c1ccc2sc(SNC3CCCCC3)nc2c1`, the Potency result in the test on DIV30, in the test on Dd2, with ECU, with FAB9, in the test on GB4 and in the test with HB3 was “inactive” each time. The Potency result in the test on ICS, with JCK, in the test with N140 and in the test on P93_24 was “inactive” in each case.
Regarding `O=Cc1ccco1`, the Potency entry in the test with DIV30, with Dd2, in the test on ECU, with FAB9, with GB4 and in the test with HB3 was “inactive” in each case. Also, the Potency result with ICS, in the test on JCK, with N140 and in the test on P93_24 was “inactive” in each case.
On to `[Cl-].[Cl-].[Hg+2]`, for which the Potency in the test with DIV30 was 15.1 µM (active); with Dd2, 12.6 µM (active); with ECU, 6.31 µM (active); with FAB9, 7.08 µM (active); in the test on GB4, 4.78 µM (active); in the test on ICS, 12.6 µM (active). Besides, in the test with N140, the Potency was 10 µM (active). In addition, in the test with HB3, the Potency result is “inactive”.
`O=C/C=C/c1ccccc1`: the Potency result in the test with DIV30, in the test with Dd2, in the test with ECU, with FAB9, in the test on GB4 and in the test with HB3 was “inactive” throughout. Further, the Potency entry in the test with ICS, with JCK, in the test on N140 and in the test on P93_24 was “inactive” each time.
Consider `C=CCN1CC[C@]23c4c5ccc(O)c4O[C@H]2[C@@H](O)C=C[C@H]3[C@H]1C5`, for which the Potency entry in the test on DIV30, in the test with Dd2, in the test with ECU, in the test on FAB9, in the test with GB4 and in the test with HB3 was “inactive” throughout. The Potency result with ICS, with JCK, in the test on N140 and in the test on P93_24 was “inactive” each time.
Consider `O=C(CS(=O)C(c1ccccc1)c1ccccc1)NO` (stereo not given), for which the Potency result in the test on DIV30, in the test on Dd2, in the test on ECU, with FAB9, with GB4 and in the test with HB3 was “inactive” each time. The Potency entry with ICS, with JCK, with N140 and with P93_24 was “inactive” each time.
For `O=C(O)C(Cl)(Cl)Cl`, the Potency entry in the test with DIV30, in the test on Dd2, with ECU, in the test on FAB9, with GB4 and with HB3 was “inactive” in each case. Also, the Potency entry in the test with ICS, in the test on JCK, in the test on N140 and in the test on P93_24 was “inactive” each time.

The values above are taken from PubChem BioAssay (NCATS).
